Results on 25 molecules are retold here after PubChem BioAssay (NCATS).

Structures are written as SMILES. Unmarked numbers belong to inactive results. Results filed as inconclusive are left out. Activity calls are given as the source filed them. The call rests on the fitted dose curve; in most records, active means well fitted curve in the direction sought with a large enough effect; inconclusive means small, poorly fitted or top-dose-only effect, or another doubt; inactive means no such curve, though single readings can be large; an effect the other way counts as inactive or inconclusive. Where a SMILES comes first, the peptide text is derived from it. The star is where a group is joined. Cbz = O=C(OCc1ccccc1)*; CH2Cl = ClC*

For assay [1], the target named is Glutathione peroxidase 1 (Homo sapiens) (UniProt P07203). Kind of assay: Primary qHTS Assay for Inhibitors of Recombinant Selenoprotein Glutathione Peroxidase 1 (GPX1) (AID 1845191). Further: nearly all actives have a fitted effect of over 65% in size. Further: potency means the concentration at half of the fitted maximal effect. In short, it runs like this: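 GR-coupled readout: NADPH consumption tracked by fluorescence, ex 340/em 450 nm, at t=0 and after 15 min at RT. Final mix 10 nM GPX1, 1 mM GSH, 0.5 mM CHP, 0.5 mM NADPH, 100 nM GR, 0.01% BSA, following 30 min enzyme–compound preincubation.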
Chain of Glutathione peroxidase 1 (Homo sapiens) (P07203 whole entry, looked up): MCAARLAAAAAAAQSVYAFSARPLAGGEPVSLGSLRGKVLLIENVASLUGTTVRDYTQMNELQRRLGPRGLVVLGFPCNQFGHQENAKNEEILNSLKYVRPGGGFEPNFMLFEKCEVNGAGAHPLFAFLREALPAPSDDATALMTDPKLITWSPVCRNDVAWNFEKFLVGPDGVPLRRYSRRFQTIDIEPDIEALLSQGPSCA
(In qHTS, concentration-response curves come from the screen itself.)

In assay [2] the target is Phospholipid hydroperoxide glutathione peroxidase GPX4 (Homo sapiens) (UniProt P36969). Nature of the assay: Primary qHTS Assay for Inhibitors of Recombinant Selenoprotein Glutathione Peroxidase 4 (GPX4) (AID 1845192). Further: nearly all actives have a fitted effect of over 65% in size. In short, it runs like this: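 Steps: GPX4 plus compound, 30 min RT; add GR/GSH/NADPH master mix; start with cumene hydroperoxide; read 340/450 nm fluorescence at 0 and 15 min. Finals were 200 nM GPX4, 1 mM GSH, 0.5 mM CHP, 0.5 mM NADPH, 100 nM GR.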
Chain of Phospholipid hydroperoxide glutathione peroxidase GPX4 (Homo sapiens) (P36969 whole entry, looked up): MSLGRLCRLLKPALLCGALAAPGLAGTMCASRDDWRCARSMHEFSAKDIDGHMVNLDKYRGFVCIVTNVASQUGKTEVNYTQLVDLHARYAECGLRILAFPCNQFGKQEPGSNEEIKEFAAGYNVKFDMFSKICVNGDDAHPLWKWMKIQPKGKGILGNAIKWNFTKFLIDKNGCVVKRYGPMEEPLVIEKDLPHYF

Assay [3] has as its target Luciferin 4-monooxygenase (Photinus pyralis) (UniProt P08659). Nature of the assay: Primary firefly luciferase (FLuc) qHTS assay for identification of artifact compounds. (AID 1845220). Further: nearly all actives have a fitted effect of over 60% in size. Further: potency means the concentration at half of the fitted maximal effect. An outline of the steps: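 Enzymatic FLuc inhibition assay: compounds pre-exposed to luciferin/ATP (10 uM each) for 15 min, then purified P. pyralis enzyme at 10 nM added. Read-out: luminescence at 5 min.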

A short description of assay [4]: Primary fluorescence-based thiol-reactive (MSTI) qHTS assay for identification of artifact compounds. (AID 1845221). Further: nearly all actives have a fitted effect of over 65% in size. Further: potency means the concentration at half of the fitted maximal effect. In short, it runs like this: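 MSTI probe at 4 uM final in 2% DMSO/PBS pH 7.4; compounds, 1 h at room temperature in dark. Fluorescence Ex/Em 525/598 nm, normalised to Acetyl-MSTI and MSTI, fitted to 4-parameter Hill.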
Assay [5] concerns Nanoluciferase (engineered Oplophorus gracilirostris luciferase). Nature of the assay: Primary Nanoluciferase (NLuc) qHTS assay for identification of artifact compounds. (AID 1845222).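 Further: NLuc secreted into diluted conditioned medium of S16 cells; series mostly up to about 54 µM.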 An outline of the steps:
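S16 cell supernatant NLuc, 1:55; cpds qHTS; 15 min RT dark; Nano-Glo substrate 1:100, 5 min; luminescence; Hill fit of % inhibition.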

Assay [6] in a line: Primary redox qHTS assay for identification of artifact compounds. (AID 1845223). An outline of the steps:
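Redox-cycling detection via DTT (250 uM final) oxidation coupled to Amplex Red (25 uM)/HRP (250 mU/mL) in HBSS. 15 min preincubation plus 30 min after DTT, room temperature. Ex/Em 525/598 nm; 4-parameter Hill fit against DMSO and 10 uM DA3003.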

As for `CC(C)CCCCC(=O)N[C@@H](CO)C(=O)N[C@@H](CC(C)C)C(=O)[C@@]1(CO)CO1`, the Potency entry in assay [1], in assay [2], in assay [3], in assay [4], in assay [5] and in assay [6] was “inactive” each time.

As for `O=C(Nc1ccccc1)N1CCN(c2nc(-c3ccccc3)ns2)CC1`, the Potency result in assay [1], in assay [2], in assay [3], in assay [4], in assay [5] and in assay [6] was “inactive” in each case.

Consider `CC(C)S(=O)(=O)Nc1ccc(F)c(C(=O)c2c[nH]c3ncc(-c4cccnc4)cc23)c1F`, for which the Potency entry in assay [1], in assay [2], in assay [3], in assay [4], in assay [5] and in assay [6] was “inactive” in each case.

On to `C[C@@H]1C[C@H]2O[C@@]3(O[C@@H]2C(C)(C)O)C(O)[C@@]2(C)C4CCC5C(C)(C)[C@@H](O[C@H]6OC[C@H](O)[C@@H](O)[C@@H]6O)CC[C@@]56C[C@@]46CC[C@]2(C)C13` (stereo not given in full), for which the Potency entry in assay [1], in assay [2], in assay [3], in assay [4], in assay [5] and in assay [6] was “inactive” throughout.

For `CCn1c(-c2nonc2N)nc2c(C#CCO)ncc(OCCCN)c21`, the Potency entry in assay [1], in assay [2], in assay [3], in assay [4], in assay [5] and in assay [6] was “inactive” throughout.

As to `C/C=C(\C)C(=O)O[C@H]1C=C(CO)C(=O)[C@H](OC(C)=O)[C@H]1C(C)C`, the Potency result in assay [1], in assay [2], in assay [3], in assay [4], in assay [5] and in assay [6] was “inactive” each time.

As for `CCCNCCc1ccc(NS(=O)(=O)c2ccc(OC(F)(F)F)cc2)cc1`, the Potency entry in assay [1], in assay [2], in assay [3], in assay [4], in assay [5] and in assay [6] was “inactive” in each case.

For the molecule `CC(C)c1ccccc1OC(=O)NCCc1ccc2ccccc2c1`, the Potency entry in assay [1], in assay [2], in assay [3], in assay [4], in assay [5] and in assay [6] was “inactive” throughout.

Consider `CC(C)(C)NC(=O)[C@H]1CC[C@H]2[C@@H]3CC[C@H]4NC(=O)CC[C@]4(C)[C@H]3CC[C@]12C`, for which the Potency result in assay [1], in assay [2], in assay [3], in assay [4], in assay [5] and in assay [6] was “inactive” throughout.

Turning to `O=C(NC[C@H](O)CN1CCc2ccccc2C1)c1ccnc(NC2CCC2)c1`, the Potency result in assay [1], in assay [2], in assay [3], in assay [4], in assay [5] and in assay [6] was “inactive” in each case.

For the molecule `Nc1c(S(=O)(=O)c2ccccc2)c2nc3ccccc3nc2n1-c1ccc(F)cc1`, the Potency in assay [1] is 20.2 µM (active). The Potency entry in assay [2], in assay [3], in assay [4], in assay [5] and in assay [6] was “inactive” in each case.

Turning to `COc1ccc(S(=O)(=O)n2cnc3cc(C)c(C)cc32)cc1`, the Potency entry in assay [1], in assay [2], in assay [3], in assay [4], in assay [5] and in assay [6] was “inactive” throughout.

Regarding `COC1=CC(=O)O/C1=C(/OC)[C@@H]1O[C@H]1c1ccccc1`, the Potency result in assay [1], in assay [2], in assay [3], in assay [4], in assay [5] and in assay [6] was “inactive” in each case.

For `O=c1[nH]c2ccc(C#CCN3CCC(Cc4ccccc4)CC3)cc2[nH]1`, the Potency entry in assay [1], in assay [2], in assay [3], in assay [4], in assay [5] and in assay [6] was “inactive” each time.

As for `CC1(C)C2CCC(CO[C@@H]3O[C@H](CO[C@@H]4OC[C@](O)(CO)[C@H]4O)[C@@H](O)[C@H](O)[C@H]3O)C1C2` (stereo not given in full), the Potency entry in assay [1], in assay [2], in assay [3], in assay [4], in assay [5] and in assay [6] was “inactive” each time.

With `Cc1cc(-c2ncc(-c3cccnc3)cc2/C=C/c2ccccc2)cnc1-c1cccnc1`, the Potency in assay [1] was 18 µM (active). Also, the Potency result in assay [2], in assay [3], in assay [4], in assay [5] and in assay [6] was “inactive” each time.

With `N#Cc1cccc(C(=O)Nc2cc(-c3ccccc3)nn2-c2ccccc2)c1`, the Potency entry in assay [1], in assay [2], in assay [3], in assay [4], in assay [5] and in assay [6] was “inactive” throughout.

`C/C(=C\CCC(C)C1=CCC2(C)OC3=C(CC12)C(=O)C(O)CC3)CO` (stereo not given): the Potency result in assay [1], in assay [2], in assay [3], in assay [4], in assay [5] and in assay [6] was “inactive” in each case.

Turning to `CC(=O)C1(C)CCC2C3C=C(C)C4=CC(=O)CCC4(C)C3CCC21C` (stereo not given), the Potency entry in assay [1], in assay [2], in assay [3], in assay [4], in assay [5] and in assay [6] was “inactive” each time.

With `CC1=CC2/C=C(\C)CCC(O)C(=O)C(O)CC(=O)C23C(=O)NC(CC(C)C)C3C1C` (stereo not given), the Potency entry in assay [1], in assay [2], in assay [3], in assay [4], in assay [5] and in assay [6] was “inactive” throughout.

As to `CC(C)C[C@H](NC(=O)CNC(=O)OCc1ccccc1)C(=O)N[C@@H](Cc1ccccc1)C(=O)CCl` (Cbz-Gly-Leu-Phe-CH2Cl), the Potency result in assay [1], in assay [2], in assay [3], in assay [4], in assay [5] and in assay [6] was “inactive” each time.

Turning to `COc1ccc(CN2CCN(C(=O)CCNC(=O)c3ccc(C(C)(C)C)cc3)CC2)cc1`, the Potency result in assay [1], in assay [2], in assay [3], in assay [4], in assay [5] and in assay [6] was “inactive” in each case.

In the case of `C1=C/COCc2cc(ccc2OCCN2CCCC2)Nc2nccc(n2)-c2cccc(c2)COC/1`, the Potency entry in assay [1], in assay [2], in assay [3], in assay [4], in assay [5] and in assay [6] was “inactive” in each case.

On to `Cc1sc2c(c1C)C(c1ccc(Cl)cc1)=N[C@@H](CC(=O)Nc1ccc(OCCOCCOCCOCCNc3cccc4c3C(=O)N(C3CCC(=O)NC3=O)C4=O)cc1)c1nnc(C)n1-2` (stereo not given in full), for which the Potency entry in assay [1], in assay [2], in assay [3], in assay [4], in assay [5] and in assay [6] was “inactive” throughout.

In the case of `COc1cc(O)cc(/C=C/c2cccc(O)c2)c1`, the Potency entry in assay [1], in assay [2], in assay [5] and in assay [6] was “inactive” throughout. The Potency in assay [3] is 10.7 µM (active); in assay [4], 18.9 µM (active).
